# Compound activity from PubChem.
# gsp agonist = activates gsp, the McCune-Albright syndrome mutation. gsp mutant cells, cAMP HTRF, 30 min. Potency, µM (titrated, usually from 76.9 µM), inactives show at the highest dose activation (cAMP increase), hits mostly activators. 0.13% of 340,000 active; active = well fitted activation curve with a large enough effect; inconclusive = small, poorly fitted or top-dose-only effect, or another doubt; inactive = no such curve, though single readings can be large or run the other way; cell line not stated here;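 note: phosphodiesterase inhibitor Ro 20-1724 added with compounds to block cAMP breakdown; potency is the fitted concentration of half-maximal effect; nearly all actives have a fitted effect of over 60% in size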
#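 Cells stably selected in G418 were plated at 2000/well, grown 16-24 hr, then given compounds in DMSO with the PDE inhibitor […] (300 uM solution added) for 30 min at 37C; cAMP was read by HTRF.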
# gsp antagonist = antagonizes gsp, the McCune-Albright syndrome mutation; gsp-mutant cells, cAMP HTRF, 30 min; Potency, µM (titrated, usually from 76.9 µM), for inactives: at the highest dose activity change, negative = inhibition, actives largely listed as inhibitors; 0.4% of 340,000 active; AID 624288; calls by dose curve; cell line not stated here;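 note: intracellular cAMP measured with PDE inhibitor Ro 20-1724 present during compound exposure; potency is the fitted concentration of half-maximal effect; % is set by controls: 0 for no effect and ±100 for the full control effect; nearly all actives have a fitted effect of over 65% in size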
#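 HTRF cAMP read-out (cAMP-d2 plus anti-cAMP antibody-K in lysis buffer, 30 min RT). Before lysis, cells are exposed to compounds with […] for 30 min at 37C in DPBS containing Ca/Mg, BSA and Tween 20.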
# CCT chaperon mod = changes cytosolic chaperonin activity | activity change, % (no concentration beside the values), hits read low | 0.3% of 360,000 active | AID 651819 | purified chaperonin ATPase assay, HTRF ADP detection, 30 min; in the data active = activity change below about -30%; note: % is set by controls: 0 for no effect and ±100 for the full control effect
#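 TRiC at 40 or 20 nM final (batch-dependent) in 30 mM Tris pH 7.4, 100 mM KCl, 5 mM MgCl2, 1 mM DTT, with compound at single 76 uM and 10 uM ATP, 30 min at 37 deg C. ADP detected by HTRF Transcreener, 665/615 ratio.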
# MmCpn inh = blocks the Methanococcus maripaludis chaperonin Mm-Cpn | purified Mm-Cpn ATPase, ADP Transcreener TR-FRET | Potency, µM (series often up to 76.9 µM), for the others: top-dose activity, negative = inhibition, actives largely listed as inhibitors | AID 504842 | 0.031% of 330,000 active; note: potency is the fitted concentration of half-maximal effect; % is set by controls: 0 for no effect and ±100 for the full control effect; nearly all actives have a fitted effect of over 80% in size
#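 Measured: ADP formation by purified Mm-CPN. Conditions: 25 nM protein, 10 uM ATP, Tris pH 7.4 with Mg2+, K+ and DTT, 37°C for 30 min. Detection: Transcreener HTRF after 30 min at room temperature.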
# RXFP1 antag = antagonists of human relaxin receptor RXFP1. activity change, negative = inhibition, % at 57.5 µM. 0.59% of 350,000 active. HEK293-RXFP1, relaxin-stimulated cAMP HTRF, 30 min; hits give low values. Q9HBX9;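 active = activity change of -60% or lower, but not beyond a set lower limit; inconclusive = change between -60% and -40%, or beyond the set limit; inactive = change above -40%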; note: % is set by controls: 0 for no effect and ±100 for the full control effect
# Target sequence (Q9HBX9 whole entry, looked up): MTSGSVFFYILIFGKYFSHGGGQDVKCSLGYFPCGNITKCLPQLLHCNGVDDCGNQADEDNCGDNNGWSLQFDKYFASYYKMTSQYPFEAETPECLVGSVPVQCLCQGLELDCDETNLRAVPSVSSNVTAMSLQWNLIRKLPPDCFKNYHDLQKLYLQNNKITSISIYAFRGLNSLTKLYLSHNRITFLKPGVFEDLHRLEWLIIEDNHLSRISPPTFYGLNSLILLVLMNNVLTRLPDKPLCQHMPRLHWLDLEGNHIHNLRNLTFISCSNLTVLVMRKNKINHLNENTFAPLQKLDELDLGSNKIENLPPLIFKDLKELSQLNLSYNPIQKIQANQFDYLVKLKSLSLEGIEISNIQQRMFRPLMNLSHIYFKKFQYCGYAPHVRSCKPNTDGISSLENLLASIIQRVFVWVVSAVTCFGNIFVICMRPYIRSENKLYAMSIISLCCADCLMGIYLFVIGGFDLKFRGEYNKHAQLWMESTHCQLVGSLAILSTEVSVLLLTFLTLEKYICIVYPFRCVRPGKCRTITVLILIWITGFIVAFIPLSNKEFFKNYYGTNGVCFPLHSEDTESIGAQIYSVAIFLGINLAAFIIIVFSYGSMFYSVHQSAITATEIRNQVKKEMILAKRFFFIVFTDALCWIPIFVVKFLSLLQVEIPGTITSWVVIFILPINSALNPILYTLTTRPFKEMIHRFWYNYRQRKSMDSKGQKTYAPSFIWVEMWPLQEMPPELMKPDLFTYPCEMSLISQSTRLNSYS
# RXFP1 ag = agonists of human relaxin receptor RXFP1. Q9HBX9. HEK293T-RXFP1 cAMP TR-FRET, 30 min; response scale: percent of porcine relaxin response, buffer zero. Potency, µM (series often up to 57.5 µM), for the others: top-dose activation, hits mostly activators. 0.3% of 370,000 active. AID 2676; note: potency is the fitted concentration of half-maximal effect; % is set by controls: 0 for no effect and ±100 for the full control effect; nearly all actives have a fitted effect of over 60% in size
#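 cAMP rise read by TR-FRET after 30 min, 37C compound exposure (up to 58 uM) in RXFP1-transfected HEK293 cells with Ro 20174 present. EC50 from Hill-equation fits, with 29 nM porcine relaxin as 100% and buffer as basal.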
# * hit, by the source's call; ? = inconclusive; / = no result shown; [ ] = another dose, or the depositor's remark. Hits are enriched below; roughly 1.2% of the tested compounds scored in any of these assays. Unless noted, calls come from the whole dose curve; as a rule, active = well fitted curve in the direction sought with a large enough effect; inconclusive = small, poorly fitted or top-dose-only effect, or another doubt; inactive = no such curve, though single readings can be large; an effect the other way counts as inactive or inconclusive.
SMILES,gsp agonist,gsp antagonist,CCT chaperon mod,MmCpn inh,RXFP1 antag,RXFP1 ag
Cc1cc(NC(=O)C(C)SCC(=O)Nc2cc(C(F)(F)F)ccc2N2CCOCC2)no1 (stereo not given),2%[15.4 µM],3%,1,-1%,-72*,0%
COc1ccc(N2CCN(C(=O)c3cc4c(C)nc5ccccc5c4o3)CC2)cc1,?,?,0,-1%,-76*,0%
COc1ccc(CC(=O)N/N=C/c2cccnc2)cc1OC,-33%,11%,-2,0%,7,32µM*
Cn1c(=O)c2c(-c3ccc(Br)cc3)n(Cc3ccc(F)cc3)cc2n(C)c1=O,/,/,/,/,/,3%
CCC(C(=O)NCCCc1ccccc1)n1nc(C)c2c(C)n(-c3ccccc3)nc2c1=O (stereo not given),10%,-18%,0,-1%,-62*,0%
Cc1ccc(C(C)OC(=O)C2(C)CCC(C(=O)O)C2(C)C)cc1 (stereo not given),/,/,/,/,-7,/
COc1ccccc1NC(=O)N1CCCC(CNC(=O)c2ccccc2Cl)C1 (stereo not given),-4%,45µM*,-3,3%,11,1%
NC(=O)c1ccsc1NC(=O)COC(=O)Cc1c[nH]c2ccccc12,-18%,-13%,-2,-2%,0,0%
COCCn1c(C)cc(O)c(C(c2ccccc2OC)N2CCCCC2)c1=O (stereo not given),/,/,/,/,-1,0%
COc1cccc(CN(C)C(=O)c2cc(COc3ccc4ncccc4c3)on2)c1,-6%[15.4 µM],35µM*,1,1%,-8,3%
CCN(CC)C(=O)C1CCCN(Cc2ccc3c(c2)OCO3)C1 (stereo not given),-19%,-3%,-2,1%,0,-1%
CC(=O)Nc1ccc(NC(=O)c2cnn(-c3ccccc3)c2C2CCN(C(=O)OC(C)(C)C)CC2)cc1,/,/,/,/,/,2%
O=[N+]([O-])c1cccc(S(=O)(=O)Nc2ccc(S(=O)(=O)N3CCCC3)cc2)c1,-25%,-8%,-1,/,-4,/
CCn1c2ccccc2c2cc(/C=N/n3c(-c4cc(C)[nH]n4)n[nH]c3=S)ccc21,-1%[15.4 µM],35µM*,-2,1%,-29,-1%
Brc1ccc2c(c1)OCCOCCOc1cc(Br)ccc1OCCOCCOCCO2,-9%,50µM*,-1,2%,-38,0%
O=C(Nc1ccccc1C(=O)NC(Cc1ccc(O)cc1)C(=O)O)c1ccccc1 (stereo not given),2%,0%,-36*,0%,0,1%
Cc1cccc(NC(=O)c2ccccc2OCC(=O)c2ccccc2)c1,0%,-6%,0,1%,2,0%
CC(C)COc1ccc(C(=O)N(Cc2ccc(N(C)C)cc2)Cc2ccco2)cc1,/,/,/,/,-29,0%
Cc1cc2c(=O)oc(-c3ccccc3Br)nc2s1,1%[15.4 µM],35µM*,-1,-14%,-13,-1%
CN(C)S(=O)(=O)n1cnc([C@H]2c3c(ncn3Cc3ccccc3)C[C@H]3COC(=O)[C@@H]32)c1,-7%,50µM*,-3,-10%,/,1%
O=C(CCCCCn1c(=S)[nH]c2ccc(N3CCOCC3)cc2c1=O)NCCc1ccccc1,-2%[15.4 µM],?,2,0%,?,3%
N#C/C(=C\c1c(Oc2ccc(F)cc2)nc2ccccn2c1=O)c1nc2ccccc2s1,/,/,/,/,-7,7%
CCn1c(SCC(=O)Nc2cc(C)on2)nc2sc3c(c2c1=O)CCCC3,?,9%,4,-10%,-23,7%
CCc1nnc(NC(=O)CSc2nccn2-c2ccccc2)s1,4%[15.4 µM],2%,-38*,4%,-3,3%
S=C(Nc1ccc(Cl)c(Cl)c1)NC1CCN(Cc2ccccc2)CC1,-22%,-3%,-1,0%,-61*,0%
SMILES,gsp agonist,gsp antagonist,CCT chaperon mod,MmCpn inh,RXFP1 antag,RXFP1 ag
CCOc1ccc(CN(CCc2ccc3c(c2)OCO3)Cc2cc(OC)cc(OC)c2)cc1,/,/,/,/,-4,2%
COc1ccc2nc(N3CCN(C(=O)c4ccco4)CC3)sc2c1,/,/,/,/,-24,-1%
c1ccc2c(c1)[nH]c1c(NCC3CCCO3)ncnc12 (stereo not given),-1%,35µM*,0,0%,-5,1%
O=C(NCc1cccc(F)c1)c1ccc(-n2cnc3cccnc32)cc1,/,/,/,/,-12,1%
Fc1ccccc1N1CCN(c2nc(-c3cccs3)nc3ccccc23)CC1,-4%[15.4 µM],8%,-1,-5%,-17,1%
COc1cc(/C=N/Nc2nc(-c3ccc(S(=O)(=O)N(C)C)cc3)cs2)ccc1O,-12%,32µM*,-2,1%,-7,1%
S=c1[nH]cc(-c2ccccc2)n1-c1cccc(Cl)c1,-21%,-5%,-2,-10%,-20,4%
O=C(N/N=C1\CCCCc2ccccc21)c1ccccn1,5%[15.4 µM],-1%,-2,2%,-65*,1%
COc1ccc([N+](=O)[O-])cc1N(CC(O)CN(C)C)S(=O)(=O)c1ccccc1 (stereo not given),-36%,17%,0,-1%,/,4%
NC(=S)N/N=C/c1ccc(-n2nncc2-c2ccc(Cl)cc2)cc1,7%,-12%,-2,2%,-73*,1%
COc1ccc2nc(SCC(=O)Nc3cc(C)on3)c(C#N)cc2c1,6%,?,-1,-2%,-2,-11%
COc1ccc(-c2nc(CN3CCN(c4ncnc5ccccc45)CC3)c(C)o2)c(OC)c1,-19%,32µM*,4,1%,-14,2%
Cc1ccc(NC(=O)Nc2nnc(-c3ccncc3)s2)cc1C,-1%,45µM*,-2,-12%,-11,0%
CC(=O)CSc1nc(-c2ccccc2)[nH]c1S(=O)(=O)c1ccc(C)cc1,/,/,/,/,-3,1%
Cc1ccc(S(=O)(=O)Nc2nc3ccccc3nc2Nc2cccc(S(=O)(=O)N3CCCC3)c2)cc1,?,32µM*,0,-8%,1,3%
CC(C)NC(=O)[C@H](CSCc1ccccc1)N1Cc2ccccc2C1=O,16%,1%,1,0%,/,-1%
Cc1nnc2ccc(-c3cccc(NC(=O)c4ccc(Br)o4)c3)nn12,?,-14%,1,-2%,-75*,10%
c1ccc(CSc2nc3ncncc3[nH]2)cc1,?,5%,-3,-1%,15,0%
CCOc1c2ccc(C(=O)NCc3ccc(OC(F)(F)F)cc3)cc2nn1CC,0%,-6%,-59*,0%,/,0%
COc1ccc(S(=O)(=O)NCCc2cn3ccsc3n2)cc1OC,/,/,/,/,4,4%
Cc1cccc(N2C(=O)C(CC(=O)Nc3cccc(F)c3)N(Cc3cccs3)C2=O)c1 (stereo not given),/,/,/,/,-10,2%
CSCC[C@H](NC(=O)COc1ccc(Cl)cc1)c1nc2ccccc2[nH]1,4%[15.4 µM],7.9µM*,-2,0%,1,0%
COc1cc(C(=O)Nc2nnc(S(=O)(=O)N3CCCCCC3)s2)cc(OC)c1OC,30%,-11%,-32*,-3%,23,9%
Cn1cc(SCC(=O)NCCc2ccccc2)c2ccccc21,3%,-3%,-3,2%,-4,0%
